The values below come from article PMC8384837, “Expanding the binding specificity for RNA recognition by a PUF domain”.

Common to all, as to assay: yeast three-hybrid, YBZ-1, SC-Leu-His + 0.5 mM 3-AT, 4 days
Details in all cases: tags: N-Gal4 AD-HA kept; label: inside an RPR1-promoter hybrid RNA with tandem MS2 sites; ssRNA

One assay has as its target PUM1 PUF domain R5-QGR (Homo sapiens, UniProt Q14671 828-1176, C1007Q;R1008G;Q1011R). The method, boiled down:
(§1)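 Matching RNA elements and Pumilio-1 PUF domain libraries, randomized at the three base-contacting residues of every repeat, were co-expressed from a centromeric plasmid in strain YBZ-1 (LexA–MS2 coat fusion, HIS3 reporter). The repeat regions were PCR-amplified and Illumina-sequenced from cells grown four days on SC-Leu (input) or SC-Leu-His + 0.5 mM 3-AT (selection). The interaction score is the log change in variant frequency from input to selection. It is computed in log2, with a pseudocount of 1 for absent variants.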

A further assay deals with PUM1 PUF domain R5-ATR (Homo sapiens, UniProt Q14671 828-1176, C1007A;R1008T;Q1011R). The gist of the method: as §1
The target in another assay is PUM1 PUF domain R5-DMR (Homo sapiens, UniProt Q14671 828-1176, C1007D;R1008M;Q1011R). The method, boiled down: as §1
The target in a further assay is PUM1 PUF domain R5-KYR (Homo sapiens, UniProt Q14671 828-1176, C1007K;R1008Y;Q1011R). The gist of the method:
as §1

In the next assay the target is PUM1 PUF domain R5-KAG (Homo sapiens, UniProt Q14671 828-1176, C1007K;R1008A;Q1011G). The gist of the method:
as §1

The target in another assay is PUM1 PUF domain R8-SYR (Homo sapiens, UniProt Q14671 828-1176, N1122S;Q1126R). The gist of the method: as §1
For the next assay, the target named is PUM1 PUF domain R3-GWD (Homo sapiens, UniProt Q14671 828-1176, C935G;R936W;Q939D). The method, boiled down: as §1
The next assay deals with T1, PUM1 PUF domain R6-GWC (Homo sapiens, UniProt Q14671 828-1176, N1043G;Y1044W;Q1047C).
T1 sequence: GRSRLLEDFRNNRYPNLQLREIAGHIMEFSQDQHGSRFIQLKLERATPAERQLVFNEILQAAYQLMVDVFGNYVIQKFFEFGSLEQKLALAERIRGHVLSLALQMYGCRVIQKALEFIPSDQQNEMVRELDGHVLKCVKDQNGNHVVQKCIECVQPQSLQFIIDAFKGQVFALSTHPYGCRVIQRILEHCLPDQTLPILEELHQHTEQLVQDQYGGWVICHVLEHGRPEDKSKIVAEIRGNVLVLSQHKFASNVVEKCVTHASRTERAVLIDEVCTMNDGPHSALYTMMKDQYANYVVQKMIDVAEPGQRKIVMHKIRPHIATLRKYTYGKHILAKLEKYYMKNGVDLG
The method, boiled down: as §1

In the next assay the target is PUM1 PUF domain R3-TAQ (Homo sapiens, UniProt Q14671 828-1176, C935T;R936A). The gist of the method:
as §1

For the next assay, the target named is PUM1 PUF domain R3-DYE (Homo sapiens, UniProt Q14671 828-1176, C935D;R936Y;Q939E). The gist of the method:
as §1

The target in the next assay is PUM1 PUF domain R4-MPV (Homo sapiens, UniProt Q14671 828-1176, N971M;H972P;Q975V). The gist of the method: as §1
The next assay has as its target PUM1 PUF domain R3-PFL (Homo sapiens, UniProt Q14671 828-1176, C935P;R936F;Q939L). The gist of the method:
as §1

The next assay concerns the target PUM1 PUF domain R3-RVR (Homo sapiens, UniProt Q14671 828-1176, C935R;R936V;Q939R). The gist of the method:
as §1

The target in a further assay is PUM1 PUF domain R3-YFE (Homo sapiens, UniProt Q14671 828-1176, C935Y;R936F;Q939E). The method, boiled down:
as §1

The next assay concerns the target PUM1 PUF domain R7-LPT (Homo sapiens, UniProt Q14671 828-1176, S1079L;N1080P;E1083T). The gist of the method: as §1
Another assay has as its target PUM1 PUF domain R2-EWE (Homo sapiens, UniProt Q14671 828-1176, N899E;Y900W;Q903E). The gist of the method:
as §1

The target of another assay is PUM1 PUF domain R1-RTW (Homo sapiens, UniProt Q14671 828-1176, S863R;R864T;Q867W). The gist of the method:
as §1

Consider “GGCUAGAACUAGUGGAUCCCCCGGCGCCCGGCGGCUCGAGCCCGGGUAAGUGUCAAUAGUCUGCAUGCCGCCGGGCGCCAUGCCUGCAGGUCGACUCUAGAAAACAUG”, for which the binding signal with PUM1 PUF domain R5-QGR was 3.22 log2 enrichment (interaction score); with PUM1 PUF domain R5-ATR, 3.13 log2 enrichment (interaction score); in the assay with PUM1 PUF domain R5-DMR, 3.01 log2 enrichment (interaction score); in the assay with PUM1 PUF domain R5-KYR, 2.48 log2 enrichment (interaction score); with PUM1 PUF domain R5-KAG, 2.58 log2 enrichment (interaction score).
For the sequence “GGCUAGAACUAGUGGAUCCCCCGGCGCCCGGCGGCUCGAGCCCGGGUAAGUGUAAAUAGUCUGCAUGCCGCCGGGCGCCAUGCCUGCAGGUCGACUCUAGAAAACAUG”, the binding signal in the assay with PUM1 PUF domain R8-SYR is 4.42 log2 enrichment (interaction score); in the assay with PUM1 PUF domain R3-GWD it was 5.07 log2 enrichment (interaction score); in the assay with PUM1 PUF domain R6-GWC it was 2.76 log2 enrichment (interaction score); with PUM1 PUF domain R3-TAQ it was 4.25 log2 enrichment (interaction score); with PUM1 PUF domain R3-DYE, 3.76 log2 enrichment (interaction score); in the assay with PUM1 PUF domain R4-MPV it was 2.14 log2 enrichment (interaction score). The binding signal with PUM1 PUF domain R3-PFL was 3.64 log2 enrichment (interaction score).
As for “GGCUAGAACUAGUGGAUCCCCCGGCGCCCGGCGGCUCGAGCCCGGGUAAGCGUAAAUAGUCUGCAUGCCGCCGGGCGCCAUGCCUGCAGGUCGACUCUAGAAAACAUG”, the binding signal with PUM1 PUF domain R8-SYR is 4.37 log2 enrichment (interaction score).
“GGCUAGAACUAGUGGAUCCCCCGGCGCCCGGCGGCUCGAGCCCGGGUAAGUGUAAUUAGUCUGCAUGCCGCCGGGCGCCAUGCCUGCAGGUCGACUCUAGAAAACAUG”: the binding signal is 4.85 log2 enrichment (interaction score) in the assay with PUM1 PUF domain R3-RVR and 4.55 log2 enrichment (interaction score) with PUM1 PUF domain R3-PFL.
For “GGCUAGAACUAGUGGAUCCCCCGGCGCCCGGCGGCUCGAGCCCGGGUAAGUGUAAGUAGUCUGCAUGCCGCCGGGCGCCAUGCCUGCAGGUCGACUCUAGAAAACAUG”, the values for the binding signal with PUM1 PUF domain R3-RVR and in the assay with PUM1 PUF domain R3-YFE were 1.73 log2 enrichment (interaction score) and 5.72 log2 enrichment (interaction score), respectively.
Take “GGCUAGAACUAGUGGAUCCCCCGGCGCCCGGCGGCUCGAGCCCGGGUAAGUUUAAAUAGUCUGCAUGCCGCCGGGCGCCAUGCCUGCAGGUCGACUCUAGAAAACAUG”: the binding signal in the assay with PUM1 PUF domain R7-LPT is 3.22 log2 enrichment (interaction score).
For the sequence “GGCUAGAACUAGUGGAUCCCCCGGCGCCCGGCGGCUCGAGCCCGGGUAAGUGUAAAGAGUCUGCAUGCCGCCGGGCGCCAUGCCUGCAGGUCGACUCUAGAAAACAUG”, the binding signal with PUM1 PUF domain R2-EWE is 3.45 log2 enrichment (interaction score).
For “GGCUAGAACUAGUGGAUCCCCCGGCGCCCGGCGGCUCGAGCCCGGGUAAGUGUAAAUUGUCUGCAUGCCGCCGGGCGCCAUGCCUGCAGGUCGACUCUAGAAAACAUG”, the binding signal with PUM1 PUF domain R1-RTW is 3 log2 enrichment (interaction score).
Regarding “GGCUAGAACUAGUGGAUCCCCCGGCGCCCGGCGGCUCGAGCCCGGGUAAGUGUAUAUAGUCUGCAUGCCGCCGGGCGCCAUGCCUGCAGGUCGACUCUAGAAAACAUG”, the binding signal with PUM1 PUF domain R4-MPV was 3.02 log2 enrichment (interaction score).
